# According to PubChem BioAssay AID1159580 (chemical genetic matrix, 2015):
# In all, about 5,500 compounds went through this assay and about 2,000 (36%) were called active. Inconclusive results (about 18%) are left out. The list shows a part of the results. Unmarked numbers belong to inactive results. Rule as the data show it: active = normalized growth mostly below about 0.91 (no sharp cut-off); inconclusive = no clear call, values can overlap the other calls; inactive = mostly above about 0.92.
# Assay: chemical genetic growth profiling, strain panel (AID 1159580);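 also: tested at 20 µM; growth read once vehicle control cultures reached saturation at 30 °C; 1 = growth at the plate median or of vehicle wells; lower values mean less growth of the strain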
# Conditions: S. cerevisiae deletion strains, growth OD
compound,measurement,setting,value
CN(C)CCOc1ccc(/C(=C(/CCCl)c2ccccc2)c2ccccc2)cc1,normalized growth,"locus YAL021C, strain ccr4, stronger effect = lower value",0.0628 (active)
same,normalized growth,"locus YAL026C, strain drs2, stronger effect = lower value",0.0599 (active)
same,normalized growth,"locus YAL030W, strain snc1, stronger effect = lower value",0.0605 (active)
same,normalized growth,"locus YBL061C, strain skt5, stronger effect = lower value",0.0647 (active)
same,normalized growth,"locus YBR009C, strain hhf1, stronger effect = lower value",0.0629 (active)
same,normalized growth,"locus YBR023C, strain chs3, stronger effect = lower value",0.0684 (active)
same,normalized growth,"locus YBR171W, strain sec66, stronger effect = lower value",0.1 (active)
same,normalized growth,"locus YBR231C, strain swc5, stronger effect = lower value",0.0672 (active)
same,normalized growth,"locus YBR279W, strain paf1, stronger effect = lower value",0.0678 (active)
same,normalized growth,"locus YCL011C, strain gbp2, stronger effect = lower value",0.0647 (active)
same,normalized growth,"locus YCL016C, strain dcc1, stronger effect = lower value",0.0711 (active)
same,normalized growth,"locus YCL061C, strain MRC1, stronger effect = lower value",0.107 (active)
same,normalized growth,"locus YCL069W, strain vba3, stronger effect = lower value",0.071 (active)
same,normalized growth,"locus YCR088W, strain abp1, stronger effect = lower value",0.0709 (active)
same,normalized growth,"locus YDL005C, strain med2, stronger effect = lower value",0.0725 (active)
same,normalized growth,"locus YDL040C, strain nat1, stronger effect = lower value",0.0985 (active)
same,normalized growth,"locus YDR001C, strain nth1, stronger effect = lower value",0.0873 (active)
same,normalized growth,"locus YDR069C, strain doa4, stronger effect = lower value",0.0653 (active)
same,normalized growth,"locus YDR137W, strain rgp1, stronger effect = lower value",0.0958 (active)
same,normalized growth,"locus YDR159W, strain sac3, stronger effect = lower value",0.0868 (active)
same,normalized growth,"locus YDR195W, strain ref2",0.126 (active)
same,normalized growth,"locus YDR297W, strain sur2, stronger effect = lower value",0.0624 (active)
same,normalized growth,"locus YDR334W, strain swr1, stronger effect = lower value",0.0691 (active)
same,normalized growth,"locus YDR335W, strain msn5, stronger effect = lower value",0.0647 (active)
same,normalized growth,"locus YDR392W, strain spt3, stronger effect = lower value",0.0935 (active)
same,normalized growth,"locus YEL003W, strain gim4, stronger effect = lower value",0.0736 (active)
same,normalized growth,"locus YEL037C, strain rad23, stronger effect = lower value",0.0691 (active)
same,normalized growth,"locus YEL061C, strain CIN8 (second series), stronger effect = lower value",0.0848 (active)
same,normalized growth,"locus YER015W, strain faa2, stronger effect = lower value",0.0621 (active)
same,normalized growth,"locus YER016W, strain bim1, stronger effect = lower value",0.0811 (active)
same,normalized growth,"locus YER111C, strain swi4, stronger effect = lower value",0.0861 (active)
same,normalized growth,"locus YER155C, strain BEM2 (second series), stronger effect = lower value",0.107 (active)
same,normalized growth,"locus YFR010W, strain ubp6, stronger effect = lower value",0.069 (active)
same,normalized growth,"locus YGL167C, strain pmr1, stronger effect = lower value",0.0724 (active)
same,normalized growth,"locus YGL173C, strain kem1, stronger effect = lower value",0.0697 (active)
same,normalized growth,"locus YGL227W, strain vid30, stronger effect = lower value",0.0851 (active)
same,normalized growth,"locus YGL240W, strain doc1, stronger effect = lower value",0.0984 (active)
same,normalized growth,"locus YGL253W, strain hxk2, stronger effect = lower value",0.0578 (active)
same,normalized growth,"locus YHR013C, strain ard1, stronger effect = lower value",0.111 (active)
same,normalized growth,"locus YHR027C, strain rpn1, stronger effect = lower value",0.063 (active)
same,normalized growth,"locus YHR030C, strain SLT2, stronger effect = lower value",0.711 (active)
same,normalized growth,"locus YHR079C, strain IRE1, stronger effect = lower value",0.837 (active)
same,normalized growth,"locus YHR142W, strain chs7, stronger effect = lower value",0.0764 (active)
same,normalized growth,"locus YJL092W, strain hpr5, stronger effect = lower value",0.0832 (active)
same,normalized growth,"locus YJL095W, strain BCK1 (second series), stronger effect = lower value",0.0582 (active)
same,normalized growth,"locus YJL095W, strain BCK1, stronger effect = lower value",0.648 (active)
same,normalized growth,"locus YJL115W, strain asf1, stronger effect = lower value",0.118 (active)
same,normalized growth,"locus YJL129C, strain trk1, stronger effect = lower value",0.0917 (active)
same,normalized growth,"locus YJL154C, strain vps35, stronger effect = lower value",0.0755 (active)
same,normalized growth,"locus YJL164C, strain tpk1, stronger effect = lower value",0.0629 (active)
same,normalized growth,"locus YJL166W, strain qcr8, stronger effect = lower value",0.0637 (active)
same,normalized growth,"locus YJL187C, strain SWE1, stronger effect = lower value",0.0638 (active)
same,normalized growth,"locus YJR066W, strain TOR1, stronger effect = lower value",0.819 (active)
same,normalized growth,"locus YKL160W, strain elf1, stronger effect = lower value",0.079 (active)
same,normalized growth,"locus YKR026C, strain gcn3, stronger effect = lower value",0.106 (active)
same,normalized growth,"locus YKR091W, strain srl3, stronger effect = lower value",0.0783 (active)
same,normalized growth,"locus YLL001W, strain dnm1, stronger effect = lower value",0.0676 (active)
same,normalized growth,"locus YLL026W, stronger effect = lower value",0.0624 (active)
same,normalized growth,"locus YLL041C, strain sdh2, stronger effect = lower value",0.0691 (active)
same,normalized growth,"locus YLR027C, strain aat2, stronger effect = lower value",0.0598 (active)
same,normalized growth,"locus YLR113W, strain HOG1, stronger effect = lower value",0.791 (active)
same,normalized growth,"locus YLR221C, strain rsa3, stronger effect = lower value",0.0691 (active)
same,normalized growth,"locus YLR258W, strain gsy2, stronger effect = lower value",0.0661 (active)
same,normalized growth,"locus YLR262C, strain YPT6 (second series), stronger effect = lower value",0.0861 (active)
same,normalized growth,"locus YLR320W, strain mms22, stronger effect = lower value",0.0789 (active)
same,normalized growth,"locus YLR342W, strain FKS1, stronger effect = lower value",0.0712 (active)
same,normalized growth,"locus YLR357W, strain rsc2, stronger effect = lower value",0.148 (active)
same,normalized growth,"locus YLR370C, strain arc18, stronger effect = lower value",0.0617 (active)
same,normalized growth,"locus YLR384C, strain iki3, stronger effect = lower value",0.078 (active)
same,normalized growth,"locus YML120C, strain ndi1, stronger effect = lower value",0.0751 (active)
same,normalized growth,"locus YMR058W, strain fet3, stronger effect = lower value",0.064 (active)
same,normalized growth,"locus YMR125W, strain sto1, stronger effect = lower value",0.0872 (active)
same,normalized growth,"locus YMR129W, stronger effect = lower value",0.0788 (active)
same,normalized growth,"locus YMR205C, strain PFK2, stronger effect = lower value",0.0858 (active)
same,normalized growth,"locus YMR231W, strain pep5, stronger effect = lower value",0.0638 (active)
same,normalized growth,"locus YNL071W, strain lat1, stronger effect = lower value",0.0628 (active)
same,normalized growth,"locus YNL183C, strain NPR1, stronger effect = lower value",0.85
same,normalized growth,"locus YNL209W, strain ssb2, stronger effect = lower value",0.0599 (active)
same,normalized growth,"locus YNL248C, strain rpa49, stronger effect = lower value",0.166 (active)
same,normalized growth,"locus YNL322C, strain KRE1 (second series), stronger effect = lower value",0.433 (active)
same,normalized growth,"locus YNR049C, strain mso1, stronger effect = lower value",0.0725 (active)
same,normalized growth,"locus YOR001W, strain rrp6, stronger effect = lower value",0.0831 (active)
same,normalized growth,"locus YOR070C, strain gyp1, stronger effect = lower value",0.0593 (active)
same,normalized growth,"locus YOR080W, strain dia2, stronger effect = lower value",0.0814 (active)
same,normalized growth,"locus YOR083W, strain WHI5, stronger effect = lower value",0.0673 (active)
same,normalized growth,"locus YOR106W, strain vam3, stronger effect = lower value",0.117 (active)
same,normalized growth,"locus YOR231W, strain MKK1, stronger effect = lower value",0.791 (active)
same,normalized growth,"locus YOR265W, strain rbl2, stronger effect = lower value",0.0684 (active)
same,normalized growth,"locus YOR270C, strain vph1, stronger effect = lower value",0.0918 (active)
same,normalized growth,"locus YOR290C, strain snf2, stronger effect = lower value",0.0929 (active)
same,normalized growth,"locus YPL051W, strain arl3, stronger effect = lower value",0.0673 (active)
same,normalized growth,"locus YPL078C, strain atp4, stronger effect = lower value",0.0865 (active)
same,normalized growth,"locus YPL106C, strain sse1, stronger effect = lower value",0.1 (active)
same,normalized growth,"locus YPL240C, strain hsp82, stronger effect = lower value",0.0664 (active)
same,normalized growth,"locus YPL256C, strain CLN2, stronger effect = lower value",0.835
